7 compounds from PubChem BioAssay (Tox21) can be followed below.

A short description of experiment [1]: qHTS assay to identify small molecule agonists of the vitamin D receptor (VDR) signaling pathway - cell viability counter screen (AID 743224). Also: series mostly up to about 63 µM; nearly all actives have a fitted effect of over 50% in size. A digest of the protocol: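 Viability is measured in the same wells as the VDR-bla reporter assay: after 16 h compound treatment and 2 h substrate loading, CellTiter-Glo is added and luminescence read 30 min later.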
In general terms: In qHTS, concentration-response curves come from the screen itself.

A short description of experiment [2]: qHTS assay to identify small molecule agonists of the NFkB signaling pathway (AID 1159509; active = well fitted curve in the direction sought with a large enough effect in the signal ratio in the repeat runs, not every such curve was filed as active; the % refers to the signal ratio; also: series mostly up to about 61 µM). The method, boiled down: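 NFkB-bla ME-180 cells carry a beta-lactamase reporter under an NF-kB response element. They were plated overnight, then exposed to compounds for 5 h at 37 C. Read-out is LiveBLAzer FRET after 1.5 hr at room temperature (405 nm excitation; 460/530 nm emission).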

Experiment [3] can be described thus: qHTS assay to identify small molecule agonists of the NFkB signaling pathway - cell viability counter screen (AID 1159515; calls by dose curve; also: series mostly up to about 61 µM; nearly all actives have a fitted effect of over 55% in size). The method, boiled down:
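Multiplexed viability readout: after the 5 hr compound exposure and 1.5 hr FRET substrate step, CellTiter-Glo reagent went into the same NFkB-bla ME-180 wells; ATP luminescence was measured after 30 min at room temperature.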

The nature of experiment [4]: qHTS assay to identify small molecule agonists of the endoplasmic reticulum stress response signaling pathway (AID 1159516; active = well fitted activation curve with a large enough effect in the signal ratio in the repeat runs, not every such curve was filed as active; the % refers to the signal ratio). The method, boiled down:
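Tox21 10K library screened in quantitative HTS format on ESRE-bla HeLa cells, a beta-lactamase reporter under ER stress response element control; 5 hr treatment, FRET read.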

Experiment [5] can be described thus: qHTS assay to identify small molecule agonists of the endoplasmic reticulum stress response signaling pathway - cell viability counter screen (AID 1159517; calls by dose curve; also: series mostly up to about 61 µM; nearly all actives have a fitted effect of over 50% in size). The method, boiled down:
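CellTiter-Glo was added to wells already read for beta-lactamase FRET, and luminescence was recorded 30 min later. Cells: ESRE-bla HeLa, 1,500 per well, compound exposure 5 hr at 37 C.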

Experiment [6] can be described thus: qHTS assay to identify small molecule antagonists of the retinoid-related orphan receptor gamma (ROR-gamma) signaling pathway - cell viability counter screen (AID 1159520). Also: nearly all actives have a fitted effect of over 50% in size. A digest of the protocol: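 Tet-on ROR gamma CHO cells (1,000/well) were plated 4 hr, given compounds in DMSO for 2 hr at 37 C, then induced with 1 uM final doxycycline for 16 hr. Viability was read as ATP by CellTiter-Glo luminescence after 30 min.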

The target in experiment [7] is Nuclear receptor ROR-gamma (Homo sapiens) (UniProt P51449). Briefly: qHTS assay to identify small molecule antagonists of the retinoid-related orphan receptor gamma (ROR-gamma) signaling pathway (AID 1159521;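 also: CHO cells with doxycycline inducible ROR-gamma driving an RORE luciferase reporter; top concentration of the series differs between compounds; nearly all actives have a fitted effect of over 50% in size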). A digest of the protocol:
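Cells were plated, rested 4 h at 37 C, exposed to compounds for 2 h, then given 1 uM final doxycycline hyclate to induce RORγ expression. After 16 h, ONE-Glo luminescence from the ROR response element reporter was measured.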

Experiment [8] in a line: qHTS assay to identify small molecule agonists of the AP-1 signaling pathway - cell viability counter screen (AID 1159525; calls by dose curve; also: nearly all actives have a fitted effect of over 55% in size). A digest of the protocol:
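ME-180 AP-1-bla, 2500 cells/well, Opti-MEM + 0.5% dialyzed FBS; overnight 37 °C; cpd 15-pt titration, 5 h 37 °C; CellTiter-Glo 30 min RT; luminescence read; normalised to TOAB and DMSO controls.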

The nature of experiment [9]: qHTS assay to identify small molecule agonists of the AP-1 signaling pathway (AID 1159526; calls by dose curve).
The target in experiment [10] is Retinoic acid receptor RXR-alpha (Homo sapiens) (UniProt P19793). Briefly: qHTS assay to identify small molecule agonists of the RXR signaling pathway (AID 1159527; calls by dose curve; also: nearly all actives have a fitted effect of over 35% in size; also: potency is read from the fitted curve at half-maximal effect). A digest of the protocol: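 Cells plated at 2,000/well, rested 5 hr at 37 C, pin-dosed with DMSO compound solutions, incubated 16 hr, then loaded with B/G FRET substrate for 2 hr at RT before dual-emission fluorescence reading.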

Experiment [11] in a line: qHTS assay to identify small molecule agonists of the RXR signaling pathway - cell viability counter screen (AID 1159529). A digest of the protocol: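 Steps: seed RXR-alpha-UAS-bla HEK 293T cells in assay medium containing 2% charcoal-stripped FBS; incubate 5 hr; add compounds in DMSO; incubate 16 hr at 37 C; after the bla read, add CellTiter-Glo and read luminescence at 30 min.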

The nature of experiment [12]: qHTS assay to identify small molecule antagonists of the retinoid acid receptor (RAR) signaling pathway - cell viability counter screen (AID 1159551). Also: nearly all actives have a fitted effect of over 35% in size. A digest of the protocol: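 Cytotoxicity counter screen in C3RL4 cells: 6 h compound exposure with 1 uM retinol (final), viability from cellular ATP by luminescence.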
Experiment [13] in a line: qHTS assay to identify small molecule antagonists of the retinoic acid receptor (RAR) signaling pathway (AID 1159552; also: nearly all actives have a fitted effect of over 50% in size). A digest of the protocol:
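Retinol at 1 uM final stimulated RARE-luciferase expression in C3RL4 cells exposed to test compounds for 6 hr at 37 C. Reduced luminescence, read 30 min after detection reagent, indicated pathway antagonism.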

Experiment [14] is described as follows: qHTS assay to identify small molecule agonists of the retinoic acid receptor (RAR) signaling pathway (AID 1159553). The method, boiled down: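 Agonist activity was scored in C3RL4 cells bearing a retinoic acid response element luciferase construct. Cells were treated with compounds for 6 hr at 37 C, and luciferase signal was measured as luminescence.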
The nature of experiment [15]: qHTS assay to identify small molecule antagonists of the estrogen related receptor (ERR) signaling pathway from Tox21 library - cell viability counter screen (AID 1224834). Also: nearly all actives have a fitted effect of over 30% in size. The method, boiled down:
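Cytotoxicity of test substances is gauged in the same ERR cells used for the antagonist screen, after 17.5 h of compound treatment at 37 C, by CellTiter-Fluor fluorescence measured after 30 min.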

Experiment [16] has as its target Luciferin 4-monooxygenase (Photinus pyralis) (UniProt P08659). Nature of the experiment: qHTS assay to identify small molecule inhibitors of firefly luciferase (AID 1224835). Also: nearly all actives have a fitted effect of over 25% in size. Also: potency is read from the fitted curve at half-maximal effect. The method, boiled down: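 Quantitative HTS format; KM concentrations of both substrates. Purified P. pyralis FLuc activity quantified from luminescence images.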
Experiment [17] in a line: qHTS assay to identify small molecule agonists of the constitutive androstane receptor (CAR) signaling pathway - cell viability counter screen (AID 1224836). Also: series mostly up to about 92 µM; nearly all actives have a fitted effect of over 45% in size. A digest of the protocol: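 Cells were seeded and incubated 4 hrs. Compounds were added across 15 concentrations together with PK11195 at 0.75 uM final. Plates were incubated 23 hrs at 37 C. CellTiter-Fluor was added and fluorescence measured.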

Experiment [18] is described as follows: qHTS assay to identify small molecule antagonists of the constitutive androstane receptor (CAR) signaling pathway - cell viability counter screen (AID 1224837). Also: series mostly up to about 92 µM; nearly all actives have a fitted effect of over 45% in size. The method, boiled down: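 Multiplexed cytotoxicity read-out for the CAR antagonist screen: double-stable HepG2-CYP2B6-hCAR cells co-treated with 50 nM CITCO (final) and compound over 15 concentrations, incubated 23 hr, then assessed by CellTiter-Fluor fluorescence.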

Experiment [19] concerns the target Nuclear receptor subfamily 1 group I member 3 (Homo sapiens) (UniProt Q14994). Nature of the experiment: qHTS assay to identify small molecule antagonists of the constitutive androstane receptor (CAR) signaling pathway (AID 1224838). Also: nearly all actives have a fitted effect of over 40% in size. The method, boiled down:
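Compounds were titrated across 15 concentrations onto HepG2 cells double-stably expressing hCAR and a CYP2B6-2.2kb reporter, together with 50 nM CITCO (final). After 24 h at 37 C, luciferase activity was measured by luminescence.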

Experiment [20] is described as follows: qHTS assay to identify small molecule antagonists of the vitamin D receptor (VDR) signaling pathway - cell viability counter screen (AID 743225). Also: nearly all actives have a fitted effect of over 50% in size. A digest of the protocol: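 HEK293T VDR-bla; cpd + 1a,25-(OH)2D3 3 nM final, 16 h 37C/5% CO2; B/G FRET substrate 2 h RT; then CellTiter-Glo 30 min RT, luminescence.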

Inconclusive results are not listed. Values without a mark were called inactive. Active and inactive are the calls of the source. Unless noted, calls follow the shape of the dose curve; as a rule, active = well fitted curve in the direction sought with a large enough effect in the repeat runs; inconclusive = weak or mixed curves; inactive = no such curve, though single readings can be large; an effect the other way counts as inactive or inconclusive.

Chain of Retinoic acid receptor RXR-alpha (Homo sapiens) (P19793 whole entry, looked up): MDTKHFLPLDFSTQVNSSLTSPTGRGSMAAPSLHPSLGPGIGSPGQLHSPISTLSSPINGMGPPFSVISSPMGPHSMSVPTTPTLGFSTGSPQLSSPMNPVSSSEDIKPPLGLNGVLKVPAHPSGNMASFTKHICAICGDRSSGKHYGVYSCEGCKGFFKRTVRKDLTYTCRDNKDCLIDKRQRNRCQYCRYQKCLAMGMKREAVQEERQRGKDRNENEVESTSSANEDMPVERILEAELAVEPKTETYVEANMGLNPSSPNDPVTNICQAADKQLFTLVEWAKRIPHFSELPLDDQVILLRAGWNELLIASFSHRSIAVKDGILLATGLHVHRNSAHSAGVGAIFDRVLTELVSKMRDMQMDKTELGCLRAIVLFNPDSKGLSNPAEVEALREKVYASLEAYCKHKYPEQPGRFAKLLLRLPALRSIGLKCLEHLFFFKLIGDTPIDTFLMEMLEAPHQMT
Chain of Luciferin 4-monooxygenase (Photinus pyralis) (P08659 whole entry, looked up): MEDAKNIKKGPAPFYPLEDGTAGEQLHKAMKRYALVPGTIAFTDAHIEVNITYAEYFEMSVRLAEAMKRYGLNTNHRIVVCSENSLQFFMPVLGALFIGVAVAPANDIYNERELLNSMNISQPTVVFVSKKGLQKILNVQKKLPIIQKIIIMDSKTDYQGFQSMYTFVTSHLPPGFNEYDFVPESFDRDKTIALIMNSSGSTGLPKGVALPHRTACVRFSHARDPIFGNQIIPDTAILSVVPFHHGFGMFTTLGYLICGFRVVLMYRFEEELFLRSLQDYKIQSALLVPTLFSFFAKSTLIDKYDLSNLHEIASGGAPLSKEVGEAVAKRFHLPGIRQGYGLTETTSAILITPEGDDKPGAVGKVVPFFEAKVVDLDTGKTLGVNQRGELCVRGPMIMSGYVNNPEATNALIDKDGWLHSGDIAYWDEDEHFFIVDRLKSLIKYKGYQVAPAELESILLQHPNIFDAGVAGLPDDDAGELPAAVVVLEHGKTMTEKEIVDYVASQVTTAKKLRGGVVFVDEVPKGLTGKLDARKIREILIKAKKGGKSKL
Chain of Nuclear receptor subfamily 1 group I member 3 (Homo sapiens) (Q14994 whole entry, looked up): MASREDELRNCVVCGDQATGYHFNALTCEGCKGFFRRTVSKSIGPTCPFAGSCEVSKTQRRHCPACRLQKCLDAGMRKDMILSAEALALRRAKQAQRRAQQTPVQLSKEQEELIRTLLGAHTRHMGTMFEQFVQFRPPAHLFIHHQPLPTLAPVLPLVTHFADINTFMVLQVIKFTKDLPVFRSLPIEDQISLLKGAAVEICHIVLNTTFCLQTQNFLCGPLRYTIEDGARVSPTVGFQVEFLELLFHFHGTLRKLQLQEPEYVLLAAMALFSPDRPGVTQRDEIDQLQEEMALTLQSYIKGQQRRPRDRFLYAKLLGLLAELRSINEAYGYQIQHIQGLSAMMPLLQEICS

Turning to `NCCOCCN`, the result in experiment [1], in experiment [2], in experiment [3], in [4], in experiment [5] and in [6] was inactive. Besides, the compound was classed as inactive in experiment [7], in experiment [8], in [9], in experiment [11], in experiment [12] and in [13]. The compound was classed as inactive in experiment [15], in [17] and in experiment [18]. Moreover, the Potency entry in experiment [10], in experiment [14], in experiment [16] and in [19] was “inactive” throughout.

As to `OC[C@@H](O)C(O)[C@@H](O)CO` (stereo not given in full), the call in [1], in [2], in experiment [3], in [4], in experiment [5] and in experiment [6] was inactive. Further, the result in experiment [7], in experiment [8], in experiment [9], in [11], in experiment [12] and in experiment [13] was inactive. Also, the call in experiment [15], in experiment [17] and in [18] was inactive. The Potency in experiment [10] is 1.57 µM (active). The Potency entry in experiment [14], in [16] and in experiment [19] was “inactive” throughout.

On to `Cc1c(C(=O)c2c[nH]n(C)c2=O)ccc(S(C)(=O)=O)c1C1=NOCC1`, for which the call in experiment [1], in experiment [20], in experiment [2], in [3], in [4] and in [5] was inactive. Besides, the call in [6], in experiment [7], in experiment [8], in experiment [9], in experiment [11] and in [12] was inactive. For the same compound, the outcome in experiment [13], in experiment [15], in experiment [17] and in experiment [18] was inactive. Further, the Potency result in experiment [10], in experiment [14], in experiment [16] and in [19] was “inactive” in each case.

As to `CC/C=C\CCOC(=O)c1ccccc1O`, the result in experiment [1], in experiment [2], in [3], in [4], in experiment [5] and in experiment [6] was inactive. Further, the result in experiment [7], in experiment [8], in experiment [9], in experiment [11], in experiment [12] and in experiment [13] was inactive. The result in experiment [15], in experiment [17] and in experiment [18] was inactive. In addition, the Potency result in experiment [10], in experiment [14] and in experiment [19] was “inactive” throughout. Moreover, the Potency in experiment [16] was 17.8 µM (active).

Regarding `CC(CO)(CO)CO`, the call in experiment [1], in [20], in experiment [2], in [3], in experiment [4] and in [5] was inactive. Moreover, the compound was called inactive in experiment [6], in experiment [7], in [8], in experiment [9], in [11] and in experiment [12]. Also, the call in experiment [13], in experiment [15], in [17] and in [18] was inactive. Moreover, the Potency result in experiment [10], in experiment [14], in experiment [16] and in [19] was “inactive” throughout.

Turning to `C/C=C(\C)C(C)=O`, the compound was called inactive in [1], in experiment [2], in experiment [3], in experiment [4], in [5] and in experiment [6]. The outcome in [7], in experiment [8], in experiment [9], in experiment [11], in experiment [12] and in experiment [13] was inactive. For the same compound, the compound was called inactive in experiment [15], in [17] and in experiment [18]. Also, the Potency entry in experiment [10], in [14], in experiment [16] and in experiment [19] was “inactive” each time.

Take `CC(C)COC(=O)c1ccccc1`: the compound was called inactive in experiment [1], in experiment [2], in [3], in experiment [4], in [5] and in [6]. Further, the compound was called inactive in [7], in experiment [8], in experiment [9], in experiment [11], in [12] and in [13]. Besides, the compound was called inactive in experiment [15], in experiment [17] and in experiment [18]. Further, the Potency entry in experiment [10], in experiment [14], in experiment [16] and in experiment [19] was “inactive” each time.
